In PubChem BioAssay (Tox21):
“And” between values parts separate entries of the source, which are not always exact repeats. Identical values can stand only once. Results filed as inconclusive are left out. A call without a number means that no potency is given here. Where a structure was tested more than once in an assay, its records may differ in their call. The source made the active and inactive calls. Unless noted, the call rests on the fitted dose curve; in most records, active means well fitted curve in the direction sought with a large enough effect in the repeat runs; inconclusive means weak or mixed curves; inactive means no such curve, though single readings can be large; an effect the other way counts as inactive or inconclusive. Residues, ends and D or L forms follow the SMILES beside them.

Columns and labels:
[1] = A CellTox Green Cytotoxicity Assay to monitor cytotoxicity in HepG2 cells - 32 hour (AID 1224883); further: nearly all actives have a fitted effect of over 50% in size; further: potency means the concentration at half of the fitted maximal effect
How it was run: (§1)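 HepG2 cells were seeded together with the CellTox Green dye at 600 cells/well, left 5 h at 37 C/5% CO2, then given compounds in DMSO. Fluorescence from dye bound to dead-cell DNA was read repeatedly over 40 h of treatment at 37 C.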

[2] = A CellTox Green Cytotoxicity Assay to monitor cytotoxicity in HEK293 cells - 8 hour (AID 1224884); further: nearly all actives have a fitted effect of over 35% in size; further: potency means the concentration at half of the fitted maximal effect
How it was run: (§2)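 HEK293 cells premixed with CellTox Green dye were seeded at 600 cells/well and left 5 h at 37 C/5% CO2 before pin transfer of 23 nL compound in DMSO. Fluorescence from dye bound to dead-cell DNA was read during 40 h treatment.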

[3] = qHTS RealTime-Glo MT Cell Viability Assay in HepG2 cells - 16 hour (AID 1224885); further: nearly all actives have a fitted effect of over 50% in size
How it was run: (§3)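 HepG2 suspension premixed with RealTime-Glo reagents is plated at 600 cells per well and left 5 h at 37 C/5% CO2. Compounds in DMSO then go in, and bioluminescence reflecting viable cell number is recorded over 40 h.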

[4] = qHTS RealTime-Glo MT Cell Viability Assay in HEK293 cells - 24 hour (AID 1224886); further: top concentration of the series differs between compounds; nearly all actives have a fitted effect of over 50% in size
How it was run: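 Reads taken at 0, 8, 16, 24, 32 and 40 h from the same wells. HEK293 cells (600/well) carried RealTime-Glo reagents from seeding, with compound added after a 5 h settle at 37 C.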

[5] = qHTS RealTime-Glo MT Cell Viability Assay in HEK293 cells - 8 hour (AID 1224887); further: top concentration of the series differs between compounds; nearly all actives have a fitted effect of over 50% in size
How it was run: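 HEK293 cells mixed with RealTime-Glo reagents (NanoLuc plus cell-permeant prosubstrate) at 600 cells/well, preincubated 5 h at 37 C/5% CO2, then given 23 nL compound in DMSO. Nonlytic luminescence from viable cells was read at 0, 8, 16, 24, 32 and 40 h.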

[6] = A CellTox Green Cytotoxicity Assay to monitor cytotoxicity in HEK293 cells - 16 hour (AID 1224888); further: nearly all actives have a fitted effect of over 35% in size
How it was run: as §2

[7] = qHTS RealTime-Glo MT Cell Viability Assay in HepG2 cells - 0 hour (AID 1224889); further: nearly all actives have a fitted effect of over 50% in size
How it was run: as §3

[8] = qHTS assay to identify small molecule antagonists of the estrogen receptor alpha (ER-alpha) signaling pathway using the BG1 cell line in the presence of 0.1 nM 17-beta-estradiol - cell viability counter screen (AID 1259241); further: nearly all actives have a fitted effect of over 40% in size
How it was run: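 VM7Luc4E2 cells (endogenous ER-alpha, 4×ERE-luciferase), hormone-starved 5 days in charcoal-stripped FBS, were treated with compounds plus 0.1 nM 17beta-estradiol for 22 hr at 37C; viability read in same wells as CellTiter-Fluor live-cell protease fluorescence.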

[9] = qHTS assay to identify small molecule antagonists of the androgen receptor (AR) signaling pathway using the MDA cell line in the presence of 0.5 nM R1881 - cell viability counter screen (AID 1259242); further: nearly all actives have a fitted effect of over 45% in size
How it was run: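 MDA-kb2 cells (human breast carcinoma, stably carrying MMTV-luciferase reporter) were exposed to compounds with 0.5 nM R1881 (final) for 16 hr at 37C, 0% CO2; viability then read as live-cell protease fluorescence (CellTiter-Fluor, 30 min) in the same wells.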

[10] = target: Estrogen receptor (Homo sapiens) (UniProt P03372); assay: qHTS assay to identify small molecule antagonists of the estrogen receptor alpha (ER-alpha) signaling pathway using the BG1 cell line in the presence of 0.1 nM 17-beta-estradiol (AID 1259244); further: nearly all actives have a fitted effect of over 50% in size
How it was run: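 VM7Luc4E2 cells (endogenous full-length ER-alpha, stable 4xERE-luciferase) were grown 5 days in phenol red-free medium with charcoal-stripped FBS, then exposed 22 h at 37C to compounds plus 0.1 nM (final) 17beta-estradiol; ONE-Glo luminescence read-out.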

[11] = qHTS assay to identify small molecule phospholipidosis (PLD) inducers (AID 1259344; active means well fitted curve in the direction sought with a large enough effect; an effect the other way counts as inactive or inconclusive)
How it was run: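 HepG2 cells, 900/well, treated with compound plus LipidTOX Red for 24 h at 37 C; amiodarone positive and DMSO negative controls. Fixed with paraformaldehyde/Hoechst, then high-content imaging scored LipidTOX pit count and integrated intensity per well and per cell.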

[12] = qHTS assay to identify small molecule HDAC inhibitors (AID 1259364); further: top concentration of the series differs between compounds; nearly all actives have a fitted effect of over 45% in size
How it was run: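 Wild-type HCT-116 cells were plated overnight, exposed to compounds for 2 h at 37 °C, then given HDAC-Glo class I/II luminogenic reagent for 30 min at room temperature before luminescence was read.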

[13] = qHTS assay to identify small molecule HDAC inhibitors - cell viability counter screen (AID 1259365)
How it was run: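 Wild-type HCT-116 cells were seeded at 1,500 per well, incubated overnight at 37 C, then exposed to compounds in DMSO for 2hr. Viability was read by CellTiter-Glo luminescence after 30min at room temperature.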

[14] = qHTS assay to identify small molecule agonists of the sonic hedgehog signaling (Shh) pathway - cell viability counter screen (AID 1259366); further: nearly all actives have a fitted effect of over 50% in size; further: potency means the concentration at half of the fitted maximal effect
How it was run: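 NIH/3T3-derived 3T3 Gli1-Luc cells (stable Gli1-responsive firefly luciferase reporter) were seeded, rested 4 hr at 37 C/5% CO2, then exposed to compounds in DMSO for 24 hr; viability was read by CellTiter-Fluor fluorescence in the same wells.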

[15] = qHTS assay to identify small molecule antagonists of the sonic hedgehog signaling (Shh) pathway - cell viability counter screen (AID 1259367); further: nearly all actives have a fitted effect of over 55% in size
How it was run: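 NIH/3T3-derived Gli1-Luc reporter cells, 2,000/well, plated 4 hr before compound addition, then stimulated with conditioned medium for 24 hr at 37C. Viability measured in the same wells by CellTiter-Fluor fluorescence, reagent added at 23 hr for 1 hr.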

[16] = qHTS assay to identify small molecule agonists of the sonic hedgehog signaling (Shh) pathway (AID 1259368; calls by dose curve; further: series mostly up to about 92 µM; nearly all actives have a fitted effect of over 15% in size)
How it was run: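 NIH/3T3-derived 3T3Gli1-Luc cells carrying a stably integrated Gli1 response element–firefly luciferase reporter were plated, left 4 hr at 37 C, then given compounds in DMSO for 24 hr. Luminescence was read 30 min after adding luciferase reagent.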

[17] = qHTS assay to identify small molecule antagonists of the sonic hedgehog signaling (Shh) pathway (AID 1259369; calls by dose curve; further: nearly all actives have a fitted effect of over 45% in size; further: potency means the concentration at half of the fitted maximal effect)
How it was run: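 NIH/3T3-derived 3T3Gli1-Luc cells with stably integrated Gli1-Luc reporter were preincubated 4hr at 37 C, then given compounds in DMSO plus Shh conditioned medium and incubated 24hr. Firefly luciferase luminescence read after 30min reagent at room temperature.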

[18] = target: Estrogen receptor beta (Homo sapiens) (UniProt Q92731); assay: qHTS assay to identify small molecule agonists of the estrogen receptor beta (ER-beta) signaling pathway (AID 1259377; active means well fitted activation curve with a large enough effect in the signal ratio in the repeat runs, not every such curve was filed as active; the % refers to the signal ratio)
How it was run: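 ER-beta-UAS-bla HEK293T (GripTite) cells carrying a UAS-driven beta-lactamase reporter, in medium with 2% charcoal-stripped FBS, were exposed to compounds for 16 hr at 37C; LiveBLAzer B/G FRET substrate was then added and fluorescence read after 2 hours at room temperature.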

[19] = A CellTox Green Cytotoxicity Assay to monitor cytotoxicity in HepG2 cells - 8 hour (AID 1224890); further: nearly all actives have a fitted effect of over 45% in size
How it was run: as §1

Sequence of Estrogen receptor (Homo sapiens) (P03372 whole entry, looked up): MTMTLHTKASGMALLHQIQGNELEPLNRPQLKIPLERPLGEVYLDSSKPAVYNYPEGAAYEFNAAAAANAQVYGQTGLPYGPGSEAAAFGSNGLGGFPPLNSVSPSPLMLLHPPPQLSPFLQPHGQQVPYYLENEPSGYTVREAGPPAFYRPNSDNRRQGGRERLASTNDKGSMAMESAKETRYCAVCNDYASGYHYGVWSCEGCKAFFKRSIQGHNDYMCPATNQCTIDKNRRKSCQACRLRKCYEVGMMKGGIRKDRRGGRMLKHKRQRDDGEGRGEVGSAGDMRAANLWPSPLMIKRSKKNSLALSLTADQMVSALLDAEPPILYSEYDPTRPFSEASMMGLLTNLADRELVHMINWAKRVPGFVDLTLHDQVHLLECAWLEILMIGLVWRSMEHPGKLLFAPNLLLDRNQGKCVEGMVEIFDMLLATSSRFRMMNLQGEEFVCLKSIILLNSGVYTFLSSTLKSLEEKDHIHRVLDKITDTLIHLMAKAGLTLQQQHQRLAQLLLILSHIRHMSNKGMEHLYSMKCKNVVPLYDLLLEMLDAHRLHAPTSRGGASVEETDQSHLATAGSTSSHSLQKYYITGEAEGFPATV
Sequence of Estrogen receptor beta (Homo sapiens) (Q92731 whole entry, looked up): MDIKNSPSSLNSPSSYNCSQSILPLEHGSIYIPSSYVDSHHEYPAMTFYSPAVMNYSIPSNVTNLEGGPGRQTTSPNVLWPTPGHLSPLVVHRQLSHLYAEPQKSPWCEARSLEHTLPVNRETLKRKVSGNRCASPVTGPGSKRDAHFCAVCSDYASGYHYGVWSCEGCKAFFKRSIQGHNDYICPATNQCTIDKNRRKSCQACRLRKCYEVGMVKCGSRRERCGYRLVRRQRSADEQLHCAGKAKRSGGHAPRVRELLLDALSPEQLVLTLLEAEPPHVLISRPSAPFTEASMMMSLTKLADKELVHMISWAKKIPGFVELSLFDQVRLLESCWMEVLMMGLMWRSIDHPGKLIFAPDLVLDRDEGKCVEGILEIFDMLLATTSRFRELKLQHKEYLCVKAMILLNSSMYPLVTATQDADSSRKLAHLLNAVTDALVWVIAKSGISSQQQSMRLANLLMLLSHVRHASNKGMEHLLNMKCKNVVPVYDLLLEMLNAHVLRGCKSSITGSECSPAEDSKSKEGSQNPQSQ

Row | Structure (SMILES) | Potency [1] | Potency [2] | Potency [3] | Potency [4] | Potency [5] | Potency [6] | Potency [7] | Potency [8] | Potency [9] | Potency [10] | outcome [11] | Potency [12] | outcome [13] | Potency [14] | Potency [15] | outcome [16] | Potency [17] | outcome [18] | Potency [19]
1 | Nc1ccc(O)c(C(=O)O)c1 | inactive | inactive | inactive | inactive | inactive | inactive | inactive | inactive | inactive | inactive | inactive | inactive | inactive | inactive | inactive | inactive | inactive | inactive | –
2 | CC(O)C(=O)O (stereo not given) | inactive | inactive | inactive | inactive | inactive | inactive | inactive | inactive | inactive | inactive | inactive | inactive | inactive | inactive | – | inactive | inactive | – | inactive
3 | NC(N)=NC(=O)c1nc(Cl)c(N)nc1N | inactive | inactive | inactive | inactive | inactive | inactive | inactive | inactive | inactive | inactive | inactive | inactive | inactive | inactive | inactive | inactive | inactive | inactive | –
4 | O=C(O)CCCCC(=O)O | inactive | inactive | inactive | inactive | inactive | inactive | inactive | inactive | inactive | inactive | inactive | inactive | inactive | inactive | – | inactive | inactive | – | inactive
5 | Nc1ccc(S(=O)(=O)Nc2nccs2)cc1 | inactive and 43.6 µM (active) | inactive and 49 µM (active) | inactive | inactive | inactive | – | inactive | inactive | inactive | inactive | inactive | inactive | inactive | inactive | – | inactive | inactive | – | –
6 | COC(=O)[C@H](Cc1ccccc1)NC(=O)[C@@H](N)CC(=O)O (H-Asp-Phe-OMe) | inactive | inactive | inactive | inactive | inactive | inactive | inactive | inactive | inactive | inactive | inactive | inactive | inactive | inactive | – | inactive | inactive | – | inactive
7 | NC(N)=O | inactive | inactive | inactive | inactive | inactive | inactive | inactive | inactive | inactive | inactive | inactive | inactive | inactive | 23 µM (active) and inactive | – | inactive | 7.28 µM (active) and inactive and 68.6 µM (active) | inactive | inactive
8 | Nc1ccc(C(=O)O)cc1 | inactive | inactive | inactive | inactive | inactive | inactive | inactive | inactive | inactive | inactive | inactive | inactive | inactive | inactive | inactive | inactive | inactive | inactive | –
9 | C/C=C/c1ccc(OC)cc1 | inactive | inactive | inactive | inactive | inactive | inactive | inactive | inactive | inactive | – | inactive | inactive | inactive | inactive | inactive | inactive | inactive | inactive | –
